Screens: PubChem, National Center for Advancing Translational Sciences (NCATS)
RORgamma inh: blocks mouse ROR gamma transcriptional activity | actives 5.4% (n = 310,000) | Potency, µM (highest dose often 53.6 µM), inactives show at the top dose activity change, negative = inhibition, hits mostly inhibitors | Drosophila S2 Gal4-RORgamma UAS-luciferase reporter, 20 h; also: potency is read from the fitted curve at half-maximal effect; nearly all actives have a fitted effect of over 60% in size
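Read-out: Photinus luciferase luminescence; inhibitors lower reporter signal. Insect Schneider cells with Gal4-ROR gamma fusion under metallothionein promoter, UAS reporter; 700 uM final copper sulfate induction, 20 hr, ambient temperature.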
Six1-Eya2 blk: inhibitors of human Six1/Eya2 interaction | AlphaScreen GST-Six1/His-Eya2 binding, biochemical; active compounds read low | activity change, % (test concentration not listed) | actives 0.56% (n = 360,000) | Q15475+O00167; in the data active = activity change below about -65%; inconclusive = mostly about -30% to -63%
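Compounds are tested against tagged Six1 and Eya2 proteins bridged by glutathione donor and nickel acceptor beads; after a one-hour incubation at 37 °C without light, AlphaScreen emission is recorded.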
VP16 counter: counter-screen for ROR gamma inhibitors: Gal4-VP16 reporter | Drosophila S2 Gal4-VP16 UAS-luciferase, luminescence, 20 h | Potency, µM (titrated, usually from 53.6 µM), for inactives: top-dose activity, negative = inhibition, usual class: inhibitors | actives 3.5% (n = 310,000) | AID 2546;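 also: Gal4-VP16 expression switched on by copper sulfate through the metallothionein promoter; potency is read from the fitted curve at half-maximal effect; nearly all actives have a fitted effect of over 50% in size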
PKM2 act: PKM2 (human) enzyme activation; P14618; purified PKM2, Kinase-Glo ATP luminescence, activation; response scale: 0% is enzyme alone, no compound; Potency, µM (top dose mostly 57.5 µM), for the others: top-dose activation, usual class: activators; actives 0.34% (n = 260,000); AID 1631; also: potency is read from the fitted curve at half-maximal effect; nearly all actives have a fitted effect of over 55% in size
Target sequence (P14618 whole entry, looked up): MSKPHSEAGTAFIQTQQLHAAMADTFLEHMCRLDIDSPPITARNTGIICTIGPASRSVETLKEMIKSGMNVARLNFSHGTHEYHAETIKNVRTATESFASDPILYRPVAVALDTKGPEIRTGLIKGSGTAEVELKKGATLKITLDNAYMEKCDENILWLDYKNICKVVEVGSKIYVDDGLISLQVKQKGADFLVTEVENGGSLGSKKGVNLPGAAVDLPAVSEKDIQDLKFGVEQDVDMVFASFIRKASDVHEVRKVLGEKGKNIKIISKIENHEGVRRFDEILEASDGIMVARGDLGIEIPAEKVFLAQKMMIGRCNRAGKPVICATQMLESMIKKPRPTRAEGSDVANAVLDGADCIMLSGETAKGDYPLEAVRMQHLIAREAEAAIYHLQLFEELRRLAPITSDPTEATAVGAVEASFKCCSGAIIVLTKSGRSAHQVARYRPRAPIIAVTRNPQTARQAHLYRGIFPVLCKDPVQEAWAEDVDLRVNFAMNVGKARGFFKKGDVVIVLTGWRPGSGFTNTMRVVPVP
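Purified hPK-M2 (>95% pure) converted ADP (0.1 mM final) to ATP with 0.5 mM PEP in 50 mM imidazole pH7.2, KCl, MgCl2, Tween 20, BSA; 1 h at room temperature. ATP detected by Kinase-Glo luminescence.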
CtBP-E1A inh: CtBP/E1A binding inhibition | AlphaScreen GST-E1A/His-CtBP binding, 1536-well; active compounds read low | activity change, % (test concentration not listed) | actives 0.49% (n = 340,000) | AID 651724; in the data active = activity change below about -65%; inconclusive = mostly about -30% to -63%
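In 5 uL wells, 23 nL compound meets equimolar GST-E1A and His-CtBP (5X stock 125 nM each) for 2 h, 37 °C. Beads (5X, 50 ug/mL) then 1 h, 37 °C, dark.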
* = called active by the depositor; ? = inconclusive; · = no result shown; ! = repeats disagree; [ ] = dose if it differs, or a comment. Hits are enriched below; roughly 5.6% of the tested compounds scored in any of these assays. Unless noted, calls follow the shape of the dose curve; as a rule, active = well fitted curve in the direction sought with a large enough effect; inconclusive = small, poorly fitted or top-dose-only effect, or another doubt; inactive = no such curve, though single readings can be large; an effect the other way counts as inactive or inconclusive. % is scaled to controls: 0 for no effect and ±100 for the full control effect.

SMILES	RORgamma inh	Six1-Eya2 blk	VP16 counter	PKM2 act	CtBP-E1A inh
CNCCCNC(=O)c1ccc(/C=N/O)nc1	-1%	-69*	4%	-7%	?
CN(CCc1cn[nH]c1)Cc1nc(C(c2ccccc2)c2ccccc2)no1	10µM*	-7	?	8%	-1
CC12CCC(=O)N1C(C(=O)Nc1nc3c(F)cc(F)cc3s1)CS2 (stereo unspecified)	-31%	-3	3.5µM*	2%	-1
CN1CCN(NC(=S)NC(C)(C)CC(C)(C)C)CC1	6.3µM*	5	18µM*	-5%	1
S=C(NCCc1ccccc1)Nc1ccccn1	1.1µM*	5	3.2µM*	7%	2
S=C(NCc1ccco1)Nc1ccccn1	1.8µM*	-11	13µM*	2%	1
CCCC(=O)Nc1ccc(-c2nc3cc(C)ccc3o2)cc1	4µM*	-2	2.8µM*	-8%	0
Cc1csc(NC(=O)CSc2nc3ccccc3s2)n1	-29%	-4	-13%	2%	-1
Cc1ccc(C(=O)NC(=S)NCC(=O)c2ccccc2)cc1	?	0	?	-6%	-3
Cn1c(=O)c2c(ncn2CC(COCc2ccccc2)OCc2ccccc2)n(C)c1=O (stereo unspecified)	3%	3	2%	4%	-10
CCOc1ccc(-n2c(O)c(/C=N/NC(=O)C3COc4ccccc4O3)c3ccccc3c2=O)cc1 (stereo unspecified)	3.2µM*	-21	4.5µM*	-9%	-8
Cc1ccc(-c2n[nH]c(=S)n2/N=C/c2ccc(C(=O)O)cc2)cc1	-18%	1	-2%	·	-10
C=C[C@@]1(C)C[C@H](OC(=O)CSC(C)(C)CNC(=O)[C@@H](N)C(C)C)[C@@]2(C)C(C)CC[C@@]3(CCC(=O)[C@@H]32)[C@H](C)[C@H]1O (stereo partly specified)	-1%	·	-3%	·	·
CCn1nc(C)cc1C(=O)N1CCCC(C(=O)c2ccccc2SC)C1 (stereo unspecified)	44%	3	-22%	·	1
O=[N+]([O-])c1ccc(C=Nc2ccccc2)cc1	·	-12	·	·	-10
N/C(=N\OC(=O)c1ccc(Cl)cc1)c1ccn[nH]1	14µM*	0	?	-27%	-2
O=C(CCc1nnc(CCCc2ccccc2)o1)NCCCC1CCCC1	?	-9	8%	-6%	3
S=C(Nc1ccccc1)Nc1ccc(OCc2ccc(Cl)cc2Cl)cc1	1.4µM*	8	7.1µM*	-22%	5
O=C(NC(=S)Nc1ccc(Cl)cc1)c1cncc(Br)c1	·	5	·	·	6
Cc1cc(N/N=C2/CCCc3ccccc32)nc2ccccc12	2µM*	0	11µM*	0%	2
CCOC(=O)C1=C(NC(=S)NC(=O)c2ccccc2)c2ccccc2CC1(C)CC (stereo unspecified)	6.3µM*	-15	7.1µM*	5%	0
CCNc1ccccc(C(=O)/C=C/c2ccc3c(c2)OCO3)c1=O	7.9µM*	-21	?	27%	-1
COc1ccccc1NC(=S)NC(=O)Cc1ccc(Cl)cc1	7.1µM*	8	4.5µM*	-2%[11.5 µM]	0
CCc1ccc2c(c1)NC(=O)C2(C)Cc1ccc(C(F)(F)F)nc1 (stereo unspecified)	·	7	·	·	-11
c1ccc(N(c2ccccc2)c2nc(N3CCCC3)nc(-n3ccnc3)n2)cc1	7.1µM*	-2	11µM*	-1%	-7
SMILES	RORgamma inh	Six1-Eya2 blk	VP16 counter	PKM2 act	CtBP-E1A inh
CCC(C)(C)C1CCc2[nH]nc(C(=O)NCCCNC(=O)OC(C)(C)C)c2C1 (stereo unspecified)	·	2	·	·	2
C[C@H](NC(N)=O)C(=O)Nc1ccc2c(c1)OCO2	-2%	-5	1%	0%	-6
NC(=S)N/N=C/c1ccc(-c2cc(Cl)cc(Cl)c2)o1	1.3µM*	-9	4µM*	?	-7
N#Cc1ccccc1S(=O)(=O)N1CCN(C(=O)[C@@H]2CCCN2C(=O)c2cccs2)CC1	·	3	·	·	·
C[C@H](NC(=O)c1nc[nH]c1C(=O)N1CCc2ccccc2C1)C(=O)OC(C)(C)C	?	15	?	2%	16
COc1cccc(CC(=O)OCC(=O)NCCc2ccc(F)cc2)c1	·	4	·	·	14
C=C1CCc2c([nH]c3ccc(OCC(C)C)cc23)C1=O	14µM*	1	?	·	7
NCCCCCCC(O)(P(=O)(O)O)P(=O)(O)O	0%	·	-6%	·	·
COc1ccc(Cc2nnc(N/N=C/c3ccc(O)cc3)[nH]c2=O)cc1OC	2.2µM*	-82*	4µM*	-19%	-91*
NC(=O)c1sc2cc(C(F)(F)F)cnc2c1-c1ccccc1	25%	7	-17%	3%	-10
CCCC1OC(c2ccco2)OCC1CC (stereo unspecified)	·	-4	·	·	-9
Cn1cc(-c2nc3cnc(Oc4ccccc4)nc3n(C)c2=O)c2ccccc21	-12%	·	-6%	·	·
O=C(NNC(=S)Nc1ccc(Br)cc1Cl)c1ccncc1	-33%	-22	20µM*	-1%	-3
O=C(O)Cc1ccc(NC(=S)NCc2ccco2)cc1	2%	-2	-17%	-9%	4
O=C(Cn1cc(C(F)(F)F)ccc1=O)N/N=C/c1ccccc1O	2µM*	?	10µM*	-2%	-91*
Cn1c(=S)[nH]c2ccccc21	13µM*	-1	?	2%	5
CCOC(=O)c1cccc(Nc2ncnc3ccccc23)c1	?	-6	15%	5%	-7
Cc1nnc(Sc2cc(NCCCO)c([N+](=O)[O-])c3nonc23)s1	3.5µM*	?	6.3µM*	27%	-20
COc1ccc(C(=O)CSc2nnc(CC(=O)Nc3ccccc3OC)n2C)cc1	-20%	11	3%[10 µM]	0%	-1
CCOC(=O)[C@@H]1[C@H]2COc3cc(OC)ccc3[C@@H]2N2C(=O)N(c3ccc(C)cc3)C(=O)[C@@]12C	5µM*	-5	1%	3%	-19
CC(C)Oc1ccc(CNC(=S)Nc2ccccc2)cc1Cl	11µM*	-4	11µM*	4%	·
CCOC(=O)[C@@H]1[C@H]2COc3ccccc3[C@@H]2N2C(=O)N(c3ccc(C)cc3)C(=O)[C@@]12C	·	7	·	·	1
CCCNCC(O)Cn1c2ccccc2n2c(=O)cc(C)c(C#N)c12 (stereo unspecified)	0.71µM*	3	-79%	-3%	1
O=C(Cc1ccc(F)cc1)Nc1nnc(-c2ccc(F)cc2)o1	?	?	1.4µM*	·	?
Cc1c(C)c2ccc(OC(C)C(=O)NCCCN3CCOCC3)c(C)c2oc1=O (stereo unspecified)	-27%	-2	-12%	0%	3
Cc1nnsc1S(=O)c1ccc(Cl)cc1 (stereo unspecified)	-22%	12	3%	·	·
COc1ccc(C2CC(O)(c3ccccc3)Oc3c(C)ccc(C(C)C)c32)cc1 (stereo unspecified)	39%	·	?	·	·
O=C(O)c1cc(-c2cccs2)nn1-c1cccc(Cl)c1	-31%	-8	6%	·	-5
